Assay outcomes as filed in PubChem BioAssay.
D3 ag: activates the human D3 dopamine receptor; P35462; D3R DiscoveRx beta-arrestin cells, luminescence, 90 min; max activation, %; 410,000 compounds, 0.58% hits; in the data active = max activation above about 30%
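Agonist mode: compounds and dopamine controls were applied to plated cells for 90 min at 37 degrees C after an overnight attachment at 1500 cells/well. Luminescent read-out followed 30 - 60 minutes at room temperature with DiscoveRx detection reagent.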
D3 antag: blocks the human D3 dopamine receptor | AID 652054 | 360,000 compounds, 2.5% hits | D3R cells, DiscoveRx beta-arrestin luminescence, antagonist mode; active compounds read low | P35462 | max response, negative = inhibition, %; in the data active = max response below about -50%; inconclusive = no clear call, values can overlap the other calls
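Cells plated overnight at 1500 cells/well, then exposed to library compounds with dopamine controls for 90 minutes at 37 degrees C. DiscoveRx reagent added for 30–60 minutes at room temperature; luminescence read, quantitative HTS format.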
D1 PAM: potentiators of human D1 dopamine receptor; P21728; HEK293 TREx D1 cells, calcium flux, dopamine EC20 potentiation; potentiation, % at 10 µM; 360,000 compounds, 0.036% hits; AID 504651; in the data active = potentiation above about 30%
Target sequence (P21728 whole entry, looked up): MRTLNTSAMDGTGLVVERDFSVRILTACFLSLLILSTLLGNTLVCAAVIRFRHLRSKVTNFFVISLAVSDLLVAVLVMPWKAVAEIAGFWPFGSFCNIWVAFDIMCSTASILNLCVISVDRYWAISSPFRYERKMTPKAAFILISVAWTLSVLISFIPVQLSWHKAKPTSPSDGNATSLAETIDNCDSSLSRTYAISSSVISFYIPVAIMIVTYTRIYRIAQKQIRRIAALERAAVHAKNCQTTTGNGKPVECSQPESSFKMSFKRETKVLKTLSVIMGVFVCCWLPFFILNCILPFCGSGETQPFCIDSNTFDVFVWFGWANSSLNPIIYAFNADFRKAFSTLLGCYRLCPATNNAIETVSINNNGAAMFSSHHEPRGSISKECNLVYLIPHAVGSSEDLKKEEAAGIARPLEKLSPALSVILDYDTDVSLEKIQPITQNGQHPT
D1 antag: antagonists of human D1 dopamine receptor; P21728; 360,000 compounds, 3.2% hits; HEK293 TREx D1 cells, calcium flux, dopamine EC80; active compounds read low; AID 504652; activity change, negative = inhibition, % at 10 µM; in the data active = activity change below about -30%
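Kinetic fluorescence of a calcium dye serves as the read-out. D1-expressing Hek293 Trex cells, induced overnight at 30 C, are exposed to compound for 180 s before an EC80 dopamine addition, then read 180 s further.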
D1 agonist: agonists of human D1 dopamine receptor | activation, % at 2 µM | 360,000 compounds, 1% hits | HEK293 T-REx D1 cells, calcium flux, agonist mode | P21728 | AID 504660; in the data active = activation above about 30%
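Inducible HEK293 T-REx D1 cells, force-coupled to calcium signalling, were plated at 4000 cells/well with tetracycline and held overnight at 30 C. After no-wash calcium dye loading, compound-evoked calcium rise over 180 s flagged agonists.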
Large screens that a line does not name were inactive; ! = not active in a repeat. Compounds with a hit are over-represented: about 6% of the library has one in this group of screens.

Fc1ccc(C(OCCN2CCCC2)c2ccc(Br)cc2)cc1 (stereo not drawn)	D3 antag -73
COC(=O)C1=C(c2ccccc2OCc2ccccc2)C[C@@H]2CC[C@H]1N2C(=O)NCCOc1ccccc1	D1 antag -31
OC(CN1CCC(c2c[nH]c3ccccc23)CC1)C(F)(F)F (stereo not drawn)	D3 antag -63, D1 antag -41
COc1ccc(-n2c(/C=C\c3ccccc3F)nc3ccccc3c2=O)c(OC)c1	none (no result: D3 antag)
Clc1ccc(OCC#CCN2CCCC2)cc1	D3 antag -55
CN1C(=O)C(O)N=C(c2ccccc2)c2cc(Cl)ccc21 (stereo not drawn)	none (no result: D3 antag, D1 PAM, D1 antag, D1 agonist)
COCCNC(=O)Cn1cc(/C=C2\C(=O)NC(=O)N(c3ccccc3F)C2=O)c2ccccc21	none
C[C@@H]1O[C@@H](O[C@@H]2C=C3CC[C@@H]4C(CC[C@]5(C)[C@@H](c6ccc(=O)oc6)CC[C@]45O)[C@@]3(C)CC2)[C@H](O)[C@H](O)[C@H]1O (stereo partly drawn)	D3 ag 36
C=C1C(=O)O[C@@H]2C[C@@H](C)[C@@H]3C=CC(=O)[C@@]3(C)[C@@H](O)[C@H]12	D3 antag -102
Cc1cc(/C=C2\C(=O)NC(=O)N(c3cccc(F)c3)C2=O)c(C)n1-c1cc(C(=O)O)cc(C(=O)O)c1	none
CCC1(CC)C(=O)N(Cc2ccccc2)C(=O)N(Cc2ccccc2)C1=O	none
CCOc1cccc(CNCCc2c(C)[nH]c3ccc(OC(F)(F)F)cc23)c1O	D1 agonist 117
COc1ccc(C(C)=O)cc1CN1CC=C(c2ccccc2)CC1	D3 antag -101
COc1ccc(CN2CCCC(C(=O)c3ccc(Cl)cc3)C2)c(OC)c1 (stereo not drawn)	D3 antag -60, D1 antag -35
Clc1ccc2c(c1)C(c1ccccc1Cl)=NCc1nnc(N3CCN(CCSc4ccccc4)CC3)n1-2	none
COCCCn1c(N)c(C(=O)OC(C)COC)c2nc3ccccc3nc21 (stereo not drawn)	D1 antag -32
Cc1ccccc1-n1nc(C)c2c1NC(=O)CSC2c1ccccc1C(F)(F)F (stereo not drawn)	none (no result: D3 antag)
COc1ccccc1-c1nn2c(=O)cc(CN3CCN(C(=O)COc4ccccc4Cl)CC3)nc2s1	none (no result: D3 antag)
COc1ccc(N2C(=O)NC(=O)/C(=C\c3cn(C)c4ccccc34)C2=O)cc1	D1 agonist 54
Cc1nc2ccccc2c(=O)n1-c1ccccc1Cl	none (no result: D3 antag, D1 PAM, D1 antag, D1 agonist)
C=C[C@H]1CN2CC[C@H]1C[C@H]2[C@H](OC(=O)OCC)c1ccnc2ccc(OC)cc12	none (no result: D3 antag, D1 PAM, D1 antag, D1 agonist)
Cc1ccsc1C(=O)C1CCCN(Cc2cnn(C(C)C)c2)C1 (stereo not drawn)	D3 antag -73
O=C(c1ccc(CNS(=O)(=O)c2ccccc2)cc1)N1CCC2(CC1)OCCO2	D3 antag -53
Fc1ccc(CCNCc2ccc(Br)cc2)cc1	D3 antag -56, D1 agonist 33
COc1ccc(OC)c(C[C@H](C)N)c1	none (no result: D3 antag, D1 PAM, D1 antag, D1 agonist)
OCCN(CCO)CCO	none (no result: D3 antag, D1 PAM, D1 antag, D1 agonist)
O=C(c1ccc(CS(=O)(=O)c2ccc(Br)cc2)o1)N1CCC2(CC1)OCCO2	none
CNC(C)CC1CCCCC1 (stereo not drawn)	none (no result: D3 antag, D1 PAM, D1 antag, D1 agonist)
COCCNC(=O)c1c(NC(=O)c2ccco2)n(Cc2ccccc2)c2nc3ccccc3nc12	none
CCN(CC)CCOC(=O)C(C)(c1ccccc1)c1ccccc1	none (no result: D3 antag, D1 PAM, D1 antag, D1 agonist)
c1ccc2c(CN3CCCCCCC3)c[nH]c2c1	none
Cc1cc(C)n(-c2ccc(NN=C(C#N)C#N)cc2)n1	D1 antag -31, D1 agonist 41
COC(=O)C1=C(c2ccc(Cl)c(C(F)(F)F)c2)C[C@@H]2CC[C@H]1N2C(=O)N1CCCC1	D1 antag -42
O=c1[nH]c(=O)n(C2CCCCCC2)c(O)c1C=NC1CCN(Cc2ccccc2)CC1	D3 antag -58
COc1ccc2[nH]cc(CCNCc3cccnc3)c2c1	none
